SMILES strings stand for the structures. Out of some 3,600 compounds screened, about 900 (25%) were called active. The rule behind the calls is not given here. The list is a sample of the results. Entries with a potency or affinity are not part of this list.

The test has as its target Protein Tat (Human immunodeficiency virus type 1 group M subtype B (isolate HXB2)) (UniProt P04608). As to the kind of experiment: HIV-1 Tat–TAR interaction blockers – biochemical, fluorescence polarization, FAM-labeled TAR RNA, counter-screen for Vif-APOBEC3G degradation inhibitor project, dose response (AID 1117361). To be noted: Tat-TAR RNA binding; series mostly up to 100 µM.
With `O=C(c1cccc(S(=O)(=O)N2CCCC2)c1)N1CCOCC1`, the compound was classed as inactive. Then `COc1ccc(OCCOC(=O)c2cc(S(=O)(=O)N3CCOCC3)c(Cl)cc2Cl)cc1`, with “inactive”; and `COc1ccc(CN2CCSCC2)cc1C`, with “inactive”. As for `O=[N+]([O-])c1c(Nc2ccccc2O)cc(Cl)c2nonc12`, the result was inactive. Under `CCC(=O)OCCNc1cc(Sc2nc3ccccc3[nH]2)c2nonc2c1[N+](=O)[O-]` stands “inactive”. Under `CN(CCO)c1cc(Sc2nc3ccccc3s2)c2nonc2c1[N+](=O)[O-]` stands “inactive”; under `O=C(O)c1cc(Nc2cc(Cl)c3nonc3c2[N+](=O)[O-])ccc1O`, “inactive”. Under `C=CCSc1nnc(-c2ccc(Cl)cc2Cl)o1` stands “inactive”; under `O=C1N=NC2=C1c1c3ccccc3c(O)n1CC2`, “inactive”; under `N#CC1=C(Nc2ccccc2)SC=C(c2ccc(Br)cc2)N=C1N1CCOCC1`, “inactive”. For the compound `Cc1onc(-c2ccccc2Cl)c1C(=O)N1CCN(c2cccc(Cl)c2)CC1`, the call was inactive. Consider `COc1ccc(CC(=O)OCn2nnc3ccccc3c2=O)cc1`, for which the call was inactive. Regarding `CC(NC(=O)CN(C)Cc1nc2ccccc2c(=O)[nH]1)c1ccccc1` (stereo unspecified), the compound was called inactive.

Take `Cc1ccc(CNC(=O)C2CCCN(S(=O)(=O)c3cnc[nH]3)C2)cc1` (stereo unspecified): the outcome was inactive. Take `COCCn1c(SCC(=O)N2CCC(C)CC2)nc2ccccc2c1=O`: the compound was classed as inactive.

As to `COc1ccc(/C=N/NC(=O)CNc2n[nH]c(=O)[nH]c2=O)cc1OC`, the compound was classed as inactive. For `O=C(Nc1nc2n(n1)C(c1ccccc1)CC(c1ccc(Cl)cc1)N2)c1ccco1` (stereo unspecified), the outcome was inactive.

On to `COc1cccc(-c2nc3cc(C)ccc3o2)c1`, for which the compound was classed as inactive. As to `Cc1nc2nc(-c3ccccc3)cn2nc1C`, the compound was called inactive. Then `CON(c1nc(N(C)C)nc(N(C)C)n1)S(=O)(=O)c1ccccc1Cl`, with “inactive”; and `O=C(Cn1nc(-c2ccc(Cl)cc2)ccc1=O)NCc1ccc2c(c1)OCO2`, with “inactive”.

As for `O=S(=O)(c1ccc(Cl)s1)N1CCN(Cc2ccccc2)CC1`, the result was inactive. In the case of `CC1CCN(Cc2cnc(Cl)s2)CC1`, the compound was called inactive. Under `CCCCSc1nc2sc3c(c2c(=O)[nH]1)CCC3` stands “inactive”. Then `CCn1c(SCC(=O)OC)nc2sc3c(c2c1=O)CCC3`, with “inactive”; and `Cc1nn(C)cc1CNC(=O)C1C2CCC(C2)C1C(=O)O` (stereo unspecified), with “inactive”. Under `CCN1C(=O)CS/C1=C(\C#N)S(=O)(=O)c1ccccc1` stands “inactive”; under `Clc1ccc(CSCCc2ccncc2)cc1`, “inactive”; under `COC1=C(N)C(=O)c2nc(C)ccc2C1=O`, “inactive”.

For the compound `COC1=C(Br)C(=O)c2nc(C)ccc2C1=O`, the result was inactive.

Consider `CCOC(=O)C1(Cc2ccc(OC)cc2)CCN(C(=O)Cc2cccnc2)CC1`, for which the outcome was inactive. Then `COC(=O)C(Cc1c[nH]c2ccccc12)NC(=O)C(C)C` (stereo unspecified), with “inactive”. Then `Cc1ccc(CNC(=O)CCC2CCCN(Cc3cc4ccccc4o3)C2)o1` (stereo unspecified), with “inactive”. Then `Cc1ccc(CCNC(=O)C2CCCN(S(=O)(=O)c3c(C)noc3/C=C/N(C)C)C2)cc1` (stereo unspecified), with “inactive”; and `Cc1ccc(S(=O)(=O)c2c(N)n(NC(=O)C3CC3)c3nc4ccccc4nc23)cc1`, with “inactive”; and `Cc1ccc(C)c(CN2C(=O)C(C)Oc3ccc(C)cc32)c1` (stereo unspecified), with “inactive”. As to `CC1(C)Cc2c(c(=S)nc(-c3ccccc3)n2CCCN2CCOCC2)CO1`, the compound was called inactive.

`C=CCN=c1scc(C)n1/N=C/c1ccc(O)c(O)c1`: the compound was classed as inactive. Under `COc1ccc(Cl)cc1N(CC(=O)Nc1ccc2c(c1)OCO2)S(C)(=O)=O` stands “inactive”; under `COC(=O)c1cccc(NC(=O)NC2CCCN2S(=O)(=O)c2ccc(Cl)cc2)c1` (stereo unspecified), “inactive”; under `CS(=O)(=O)N(C(=O)NC(=O)NC1CCS(=O)(=O)C1)C1CCCCC1` (stereo unspecified), “inactive”. Turning to `COc1ccc(C2CC(=O)Nc3cc(C)c(C)cc32)c(OC)c1OC` (stereo unspecified), the result was inactive. Regarding `CC(C(=O)N1CCOCC1)(c1ccccc1)c1ccccc1`, the result was inactive. Take `CC(=O)c1ccc(Nc2nc(=O)c3cccnc3s2)cc1`: the result was inactive. Then `CN(C)c1ccc(C=c2c3cc([N+](=O)[O-])ccc3n3c2cc(-c2ccccc2)[n+]3C)cc1`, with “inactive”; and `NNC(=S)Nc1ccc(Cl)cc1`, with “inactive”; and `CC(=O)c1ccc(N2CCN(C(=O)c3ccc4c(c3)OCO4)CC2)cc1`, with “inactive”.

As to `O=C(NCCS(=O)CCNC(=O)C(F)(F)F)C(F)(F)F`, the result was inactive. Consider `Cc1onc(-c2ccccc2)c1C(=O)NCC1COc2ccccc2O1` (stereo unspecified), for which the call was inactive. Take `CC(=O)Cc1nsc(Nc2ccc3c(c2)OCCO3)n1`: the result was inactive. Then `O=C(NN(C(=O)c1ccccc1)c1ccccc1)c1ccccc1`, with “inactive”; and `CC(NC(=O)C1C(=O)N(CCO)C2(C)CC1c1ccccc1O2)c1ccccc1` (stereo unspecified), with “inactive”.

For the compound `CN1OC[C@@H]2CN(C(=O)C(C)(C)C)[C@H](c3cccc(Oc4ccccc4)c3)C[C@@H]21`, the compound was classed as inactive. With `O=C(c1cc(COc2cccc3cccnc23)on1)N1CCC[C@H]1CO`, the compound was classed as inactive.

In the case of `C=CCc1cc(Cl)ccc1OC(=O)Nc1cccc(Cl)c1`, the outcome was inactive.

Consider `COc1ccc2[nH]c3c(N4CCC(O)(c5cccc(C(F)(F)F)c5)CC4)ncnc3c2c1`, for which the call was inactive. As to `Clc1ccc(CSc2snnc2-c2ccccc2)c(Cl)c1`, the compound was classed as inactive. Then `Cc1ccc(CSc2nnc(-c3ccco3)o2)cc1`, with “inactive”; and `CCCCN(CCCC)CCCN1CC(=O)N2[C@@H](Cc3c([nH]c4ccccc34)C2(C)C)C1=O`, with “inactive”. Then `CC(C)Cn1c(=O)[nH]c2ccccc21`, with “inactive”; and `COc1ccc(CCN=C(N)NS(=O)(=O)c2ccc(C)cc2)cc1`, with “inactive”. For the compound `O=C(NCc1ccco1)c1sc2cccc(F)c2c1Cl`, the outcome was inactive.

In the case of `CCN(CC)C(=O)Cn1cnc2sc(C(=O)Nc3cc(OC)c(OC)c(OC)c3)c(C)c2c1=O`, the call was inactive. Then `CCc1ccc(NC(=O)CCNS(=O)(=O)c2cccc3nonc23)cc1`, with “inactive”; and `Cc1cc(NC(=O)CSc2nnc(-c3ccncc3)n2N)ccc1Br`, with “inactive”; and `CCN(CC)c1ccc(NC(=O)c2ccc(Br)o2)cc1`, with “inactive”.

For the compound `COc1ccc(NC(=O)c2ccc(S(=O)(=O)N3CCOCC3)o2)cc1`, the compound was called inactive. Under `O=C(O)Cn1c(=O)c2c(c3ccccc31)CCC2` stands “inactive”; under `CS(=O)(=O)N1CCN(c2ccccc2NC(=O)CSc2ccc(Cl)cc2)CC1`, “inactive”. Consider `Cn1cccc1Cc1nnc(SCC(N)=O)n1CCc1ccccc1`, for which the compound was classed as inactive. Turning to `CC[C@H](C)[C@H](NC(N)=O)C(=O)NCCc1ccc(OC)cc1`, the call was inactive. As to `Cc1c(C)n(CC(O)CN2CCCCCC2)c2ccccc12` (stereo unspecified), the outcome was inactive. Regarding `Cc1ccc(-n2c(SCC(=O)NCc3ccco3)nc3c([nH]c4ccccc43)c2=O)cc1`, the result was inactive. Under `CC1CCc2c(sc3ncn4c(SCC(=O)NCc5ccco5)nnc4c23)C1` (stereo unspecified) stands “inactive”; under `CCn1c(Cc2c(C)[nH]c3ccccc23)n[nH]c1=S`, “inactive”; under `COc1ccc(-c2noc(Cc3cccs3)n2)cc1`, “inactive”. Take `O=C(/C=C/c1ccc(O)c(O)c1)c1ccc(S(=O)(=O)N2CCCCCC2)cc1`: the compound was called inactive. On to `CCCNS(=O)(=O)c1ccc(NC(=O)c2ccccn2)cc1`, for which the compound was classed as inactive. Regarding `CC(C)(C)c1ccc(C(=O)Oc2ccc3c(c2)OCC3=O)cc1`, the call was inactive. In the case of `O=C1/C(=C\c2ccco2)CCC/C1=C\c1ccco1`, the outcome was inactive. For the compound `C=CCNC(=S)NNC(=O)c1ccccc1`, the outcome was inactive.

Take `COc1ccc(N/N=C(\C#N)C(=N)SCc2ccccc2)cc1`: the call was inactive.

Turning to `CC1(C)Cc2cccc(OCC(O)CN3CCN(c4ccccn4)CC3)c2O1` (stereo unspecified), the outcome was inactive. With `O=C1CNC(=O)/C1=C/c1ccc(Br)cc1`, the result was inactive. In the case of `CC1CC(C)CN(C(=O)COC(=O)CNS(=O)(=O)/C=C/c2ccccc2)C1` (stereo unspecified), the call was inactive. On to `CCS(=O)(=O)N1CCN(C(=O)c2cccc3ccccc23)CC1`, for which the result was inactive.

As to `CN(C)CCCNC(NC(=O)c1cccs1)C(Cl)(Cl)Cl` (stereo unspecified), the result was inactive. Regarding `Cc1nc2c3ccccc3n(CC(=O)c3ccc(F)cc3)c(=O)n2n1`, the compound was classed as inactive. Under `O=C(NC(=S)N1CCN(c2c(Cl)cccc2[N+](=O)[O-])CC1)c1cccs1` stands “inactive”; under `COc1cc2c(cc1NC(=O)CC1SC(N3CCCC3)=NC1=O)oc1ccccc12` (stereo unspecified), “inactive”. Then `COc1ccc2nc(N3CCN(C(=O)c4ccc5ncsc5c4)CC3)sc2c1`, with “inactive”. Under `COc1ccc(C(=O)Nc2cccc(C(=O)N3CCN(C)CC3)c2)cc1` stands “inactive”; under `O=S(=O)(c1ccc2nc(-c3ccco3)c(-c3ccco3)nc2c1)N1CCOCC1`, “inactive”; under `COc1ccc(N2CCN(C(=O)c3ccc(C)c(Cl)c3)CC2)cc1`, “inactive”.

Regarding `O=S(=O)(c1ccc(F)cc1)N(CCO)CC(O)Cn1c2ccccc2c2ccccc21` (stereo unspecified), the outcome was inactive. For `Cc1c(C(=O)N2CCN(c3ccc(F)cc3)CC2)sc2nc(-c3ccccc3)cn12`, the outcome was inactive. Regarding `CCS(=O)(=O)n1nc(-c2ccc(Cl)cc2)nc1SC`, the result was inactive. Then `Cn1c(C(=O)NCCN2CCOCC2)cc2c(=O)n(C)c3ccccc3c21`, with “inactive”; and `COc1ccc(CNC(=O)Cn2nc(C(F)(F)F)c3c2CCC3)cc1`, with “inactive”. In the case of `Cc1sc(NC(=O)c2ccccc2)c(C(=O)NCCN(C)C)c1C`, the call was inactive. Turning to `CC1COCC(C)N1C1=C(Cl)C(=O)c2ccccc2C1=O` (stereo unspecified), the call was inactive.

Consider `NC(=O)C1CCN(C2=C(Cl)C(=O)c3ccccc3C2=O)CC1`, for which the call was inactive.

With `CCc1cc2c(=O)n(-c3ccc(C)cc3)cnc2s1`, the call was inactive. Under `COc1ccc(CCNS(=O)(=O)c2ccc3c(c2)CCN3C(=O)CCC(=O)O)cc1OC` stands “inactive”. For the compound `COc1ccc(C2C(C(=O)NCCN(C)C)c3ccccc3C(=O)N2C)cc1OC` (stereo unspecified), the compound was called inactive.

In the case of `CCCCN(CCCC)S(=O)(=O)c1ccc(NC(=O)c2cccs2)cc1`, the compound was classed as inactive. Take `[O-][n+]1onc2c1CCc1c-2nc(-c2ccccc2)n1OCc1ccccc1`: the compound was classed as inactive.

Consider `CCN(CCCNC(=O)C1CCCN(S(=O)(=O)CC)C1)c1cccc(C)c1` (stereo unspecified), for which the result was inactive. Then `O=C(c1ccc2c(c1)OCCO2)C1CCN(C(=O)c2ccc(F)cc2)CC1`, with “inactive”; and `CCc1ccccc1NC(=S)N(Cc1ccc(OC)cc1)CC1CCC(C(=O)O)CC1` (stereo unspecified), with “inactive”. Under `CCn1cc(C(=O)NCc2ccc3c(c2)OCO3)c2cc(OC)c(OC)cc2c1=O` stands “inactive”.

The values are drawn from PubChem BioAssay AID1117361 (Southern Research Institute, 2015).
